# From publication PMC10668032, “Altered binding affinity of SIX1-Q177R correlates with enhanced WNT5A and WNT pathway effector expression in Wilms tumor”
# In all, about 33,000 sequences were measured (“e-score”: median about -0.053, highest 2% from about 0.38 on). The full list was thinned out, with the highest values kept by preference.
# Molecular target: T1, SIX1 homeodomain (reference allele) (human, UniProt Q15475 108-198)
# T1 sequence: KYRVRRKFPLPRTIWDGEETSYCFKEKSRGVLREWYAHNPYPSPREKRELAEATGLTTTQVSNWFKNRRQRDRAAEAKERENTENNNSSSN
# Experiment: universal protein binding microarray; Universal all-10-mer PBM (8x60K, AMADID 030236), 300 nM GST-tagged protein, Alexa Fluor 488 anti-GST; buffer, salt, pH and temperature not stated (as in Berger); high values mean tight binding
# Settings: protein: ivt; tags: N-terminal GST; dsDNA, one strand shown
# Procedure, shortened: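 Homeodomains fused to GST were made by in vitro transcription/translation and measured by anti-GST western blot with a recombinant GST standard curve. At 300 nM final concentration, they were applied in duplicate to universal 'all 10-mer' protein binding microarrays (8×60K format).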
row,Sequence,binding signal [E-score]
1,GGATTGTA,0.162 ± 0.0146
2,CGATGGAG,0.167 ± 0.00841
3,GAGGTATC,0.4767 ± 0.00464
4,ACTCGATA,0.303
5,AGAAGATC,0.231 ± 0.077
6,GCGTTAGA,0.197 ± 0.00519
7,CAGTTATC,0.176 ± 0.0291
8,ATATCATG,0.458 ± 0.0133
9,ATCACTTG,0.29 ± 0.0319
10,ATCCTGCC,0.175 ± 0.00513
11,CGGATTGC,0.23 ± 0.0242
12,GGGATGAA,0.191 ± 0.0459
13,AGGTGTAA,0.165 ± 0.116
14,CACCTATC,0.266 ± 0.0455
15,GATATACA,0.384 ± 0.0104
16,GGCGATGA,0.193 ± 0.0619
17,ACTTGTAT,0.246 ± 0.0178
18,ACTATCAG,0.217 ± 0.0215
19,TAATGATA,0.36 ± 0.0576
20,AGATCTCA,0.262 ± 0.0503
21,TACCTCGA,0.159 ± 0.0128
22,GACGGATC,0.358 ± 0.041
23,ATCGGCGA,0.263 ± 0.0285
24,AAAATCCG,0.175 ± 0.0497
25,ATCATTTA,0.193 ± 0.0974

row,Sequence,binding signal [E-score]
1,CGGGGGTA,0.301 ± 0.0117
2,GCCTGATA,0.321 ± 0.0449
3,AGATCGCG,0.22 ± 0.0358
4,GATACTCA,0.429 ± 0.0251
5,AGCCGTAT,0.292 ± 0.018
6,ATACCCGG,0.407 ± 0.0266
7,CATCTAAG,0.178 ± 0.0937
8,CAGGTGTC,0.394 ± 0.0354
9,ACCCAATA,0.158 ± 0.0255
10,CGAGGGGA,0.164 ± 0.0583
11,TATCGTAA,0.296 ± 0.0233
12,GATCCTCC,0.381 ± 0.0158
13,GACCGATC,0.246 ± 0.028
14,ATCCGCTA,0.243 ± 0.0351
15,AGACACCC,0.335 ± 0.0199
16,GACTGATC,0.272 ± 0.0144
17,ACTCGTAT,0.205 ± 0.0218
18,GGATATAC,0.406 ± 0.0168
19,CGTATAAA,0.219 ± 0.0801
20,ATCAGCCA,0.237 ± 0.00617
21,AGAACATA,0.152 ± 0.0261
22,ATCATTCC,0.291 ± 0.0446
23,CCGCTATA,0.176 ± 0.0395
24,AGTATACA,0.294 ± 0.0103
25,CTAAGATC,0.207 ± 0.011

row,Sequence,binding signal [E-score]
1,ACAACACC,0.23 ± 0.0178
2,AGACACCA,0.329 ± 0.0244
3,TATCTCGA,0.248 ± 0.0332
4,CCAGATTA,0.252 ± 0.0366
5,AATATCGT,0.309 ± 0.0634
6,AATACTCA,0.255 ± 0.0524
7,ATACAGCA,0.221 ± 0.0273
8,ATGATCTC,0.327 ± 0.0416
9,CATATCGC,0.424 ± 0.0197
10,CCGTATCG,0.457 ± 0.0169
11,ATCAATCA,0.221 ± 0.00233
12,ACTATCAT,0.3 ± 0.0715
13,CGTAACAC,0.205 ± 0.0442
14,ACGGATAC,0.454 ± 0.00689
15,GGCGTATA,0.179 ± 0.0032
16,GATATAGC,0.368 ± 0.0388
17,GACAGATC,0.286 ± 0.0143
18,CCTATCCC,0.291 ± 0.0369
19,GGATCGCA,0.366 ± 0.0387
20,ATATGGGA,0.319 ± 0.00531
21,AGCTGGAT,0.248 ± 0.0399
22,ATCCCGAC,0.238 ± 0.0448
23,ACACCTAA,0.261 ± 0.0204
24,ATTGATCC,0.406 ± 0.0164
25,CATAAGAA,0.178 ± 0.0241

row,Sequence,binding signal [E-score]
1,CTATCGAA,0.228 ± 0.0495
2,AATCCGCG,0.1997 ± 0.000431
3,GGAGCATA,0.213 ± 0.018
4,ATACCCCG,0.4703 ± 0.00344
5,ATCCAACA,0.293 ± 0.0336
6,TATCTCCA,0.282 ± 0.0362
7,CTCTGATA,0.312 ± 0.08
8,CCATATCG,0.4544 ± 0.00281
9,CAATACCC,0.387 ± 0.00788
10,ACTATACG,0.247 ± 0.0175
11,ACGCATAT,0.233 ± 0.00465
12,CCCGGATA,0.424 ± 0.0139
13,ATACATTG,0.218 ± 0.012
14,GGTGGATA,0.362
15,ATATCTCC,0.424 ± 0.0218
16,ACATATCG,0.389 ± 0.0479
17,ACGGTATG,0.157 ± 0.0316
18,CTCCGATA,0.314 ± 0.00415
19,GAGACACC,0.306 ± 0.032
20,ATATTCTC,0.269 ± 0.0439
21,CTGTGATA,0.39 ± 0.0381
22,ATCAGGAA,0.165 ± 0.0245
23,CCGACACC,0.438 ± 0.013
24,GATACCCC,0.4957 ± 0.00126
25,AACCGATA,0.41 ± 0.00758

row,Sequence,binding signal [E-score]
1,ATATCTGA,0.356 ± 0.0383
2,AGGATACG,0.386 ± 0.0183
3,TCACCTGA,0.165 ± 0.00229
4,GATATGGA,0.423 ± 0.00533
5,AAGACACC,0.347 ± 0.0269
6,ATTAGTGA,0.152 ± 0.0306
7,CCGTATAG,0.239 ± 0.00962
8,AGACGGTA,0.196 ± 0.0243
9,GATAGATA,0.364 ± 0.0331
10,ATCTGCCC,0.182 ± 0.0131
11,CCTGATAG,0.266 ± 0.022
12,TATCGGCA,0.244 ± 0.0173
13,GGGGATCA,0.4469 ± 0.0011
14,GCGATATA,0.399 ± 0.0347
15,CGATGACA,0.18 ± 0.00711
16,TGATCGCA,0.171 ± 0.0248
17,AGGGATTA,0.305 ± 0.032
18,GGTGAGAA,0.162 ± 0.0553
19,CATCCTGA,0.169 ± 0.0388
20,ATGTCTCA,0.2 ± 0.0211
21,ATCGATGG,0.185 ± 0.0344
22,ACTAATAC,0.225 ± 0.029
23,AATATCTG,0.188 ± 0.0693
24,AATCGATA,0.335 ± 0.0577
25,GATAGCCC,0.303 ± 0.0137

row,Sequence,binding signal [E-score]
1,GAGGATAC,0.403 ± 0.0104
2,TACCCGCA,0.161 ± 0.0756
3,GAATACCC,0.368 ± 0.0333
4,AGGATCGC,0.27 ± 0.0489
5,CACCGATC,0.305 ± 0.0428
6,ACGATCTC,0.189 ± 0.0362
7,GACCCCGA,0.162 ± 0.0961
8,ACACCGTG,0.277 ± 0.0223
9,GAGATCTA,0.172 ± 0.0177
10,GCTATATA,0.2534 ± 0.00173
11,CGGTATAC,0.393 ± 0.00578
12,GCTGAGAC,0.214 ± 0.0303
13,ACCATCTA,0.159 ± 0.0813
14,ATACCGCG,0.377 ± 0.0129
15,CCAGATCC,0.332 ± 0.0766
16,ACAGATAC,0.341 ± 0.00624
17,GTATCTAA,0.374 ± 0.0214
18,GATGATCC,0.45356 ± 0.000438
19,AGCTGATC,0.3159 ± 0.00281
20,ACTAGCCG,0.183 ± 0.0569
21,AGGTATAG,0.262 ± 0.0777
22,ATCTCCCA,0.238 ± 0.0314
23,GGTCATGA,0.169 ± 0.033
24,CGACACCA,0.416 ± 0.0371
25,CGATTAAA,0.156 ± 0.0382

row,Sequence,binding signal [E-score]
1,TATATTCA,0.166 ± 0.0205
2,ATCAGGTA,0.2929 ± 0.00141
3,AGAGTGTA,0.223 ± 0.0204
4,CATACTCA,0.152 ± 0.0301
5,ACGATCAC,0.177 ± 0.0336
6,ATACACCG,0.398 ± 0.0351
7,ATCTGTAC,0.221 ± 0.0203
8,AAATACCT,0.173 ± 0.0423
9,ATCTCAAC,0.233 ± 0.0413
10,CGGGTGTC,0.439 ± 0.025
11,ATCGTCAC,0.279 ± 0.00711
12,AGGGATAC,0.4148 ± 0.000559
13,ACCCGATC,0.372 ± 0.0497
14,AAGGATCT,0.267 ± 0.029
15,CTTTGATC,0.213 ± 0.0316
16,CGAGACAC,0.176 ± 0.0324
17,ATCCCCTG,0.3344 ± 0.00285
18,ATGAGACG,0.251 ± 0.0275
19,AACGTATC,0.385 ± 0.067
20,ATCACGAC,0.18 ± 0.0119
21,CTAATACC,0.285 ± 0.0649
22,AATATCGC,0.299 ± 0.0725
23,AACTATAC,0.24 ± 0.0587
